Assay outcomes: PubChem BioAssay, National Center for Advancing Translational Sciences (NCATS)
Pf growth 96h: Primary qHTS for delayed death inhibitors of the malarial parasite plastid, 96 hour incubation. P. falciparum luciferase reporter growth, 96 h. Potency, µM (series often up to 28.7 µM), hits mostly inhibitors. 320,000 tested, 6.9% active
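Compounds incubated with erythrocytes infected by luciferase-expressing P. falciparum (2% hematocrit, 0.05% parasitemia final) for 96 hours, 37 C in 5% CO2. Growth inhibition scored as decreased luciferase luminescence.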
Sm TGR block: qHTS Assay for the Inhibitors of Schistosoma Mansoni Peroxiredoxins; Schistosoma mansoni thioredoxin glutathione reductase (TGR), Q962Y6; purified TGR, DTNB reduction, TNB absorbance 405 nm; Potency, µM (series often up to 114 µM), hits mostly inhibitors; 360,000 tested, 3% active; note: nearly all actives have a fitted effect of over 60% in size
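TGR 20 nM + NADPH 100 uM (dispensed conc.), cpd preinc 15 min RT; start with NADPH (500 uM addition) then DTNB (15 mM addition). Kinetic TNB absorbance, 405 nm filter. Four-parameter Hill fit across titration.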
Pf growth 48h: Primary qHTS for delayed death inhibitors of the malarial parasite plastid, 48 hour incubation; P. falciparum luciferase growth in erythrocytes, 48 h; Potency, µM (top dose mostly 28.7 µM), most hits filed as inhibitors; 310,000 tested, 5.9% active; AID 504832, 2011
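Erythrocytes infected with P. falciparum carrying an integrated firefly luciferase reporter (2% hematocrit, 0.1% parasitemia final) were exposed to compounds in RPMI 1640 with 0.5% Albumax at 37 C, 5% CO2. Growth inhibition was scored as reduced luminescence.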
Shiga inhibitor: A qHTS for Small Molecule Inhibitors of Shiga Toxin | inhibition, % at 38.7 µM | Vero cells, Shiga toxin protein synthesis inhibition reporter | AID 2315, 2010 | 290,000 tested, 9.2% active; in the data active = inhibition mostly above about 28%, no sharp cut-off; inactive = mostly below about 43%
NS1 function inh: qHTS Assay for Inhibitors of Influenza NS1 Protein Function; Potency, µM (top dose mostly 46.1 µM); 270,000 tested, 0.4% active; AID 2326, 2010; calls by dose curve; note: actives are rising curves; nearly all actives have a fitted effect of over 50% in size
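In this qHTS, NS1 from influenza A is expressed in budding yeast, where it slows growth. Cells are switched from glucose to 2% galactose medium (pH 6.0, -URA), treated with compound, and growth recovery is read at OD600.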
Cycloheximide cs: Cycloheximide Counterscreen for Small Molecule Inhibitors of Shiga Toxin | cell reporter, cycloheximide protein synthesis inhibition counterscreen | max response, % | 300,000 tested, 12% active | AID 2314, 2010; in the data active = max response mostly above about 13%, no sharp cut-off; inactive = mostly below about 14%; note: read at 38.3 µM for the half of the compounds with a filed dose
Of the large screens only hits and unclear results are named; the others gave an inactive call. Most compounds without a hit are left out; they make up all but 21% or so of the library. Unless noted, calls come from the whole dose curve; as a rule, active = well fitted curve in the direction sought with a large enough effect; inconclusive = small, poorly fitted or top-dose-only effect, or another doubt; inactive = no such curve, though single readings can be large; an effect the other way counts as inactive or inconclusive.

O=C(C1CCCCN1S(=O)(=O)c1ccc(F)cc1)N1CCN(c2ccccc2F)CC1 (stereo not drawn)	Pf growth 96h 4.7µM
Cc1ccc(CN2CCN(/N=C/C=C/c3ccccc3[N+](=O)[O-])CC2)cc1	none (no result: NS1 function inh)
O=C(CSC1=NNC(c2ccccn2)S1)Nc1ccc(C(F)(F)F)cc1 (stereo not drawn)	Pf growth 96h inconclusive, Pf growth 48h inconclusive, Shiga inhibitor 38, Cycloheximide cs 23
Cc1nnc(SCC(=O)c2ccc(Cl)cc2)s1	Shiga inhibitor 87, Cycloheximide cs 43
Cc1nc2nc(-c3cccs3)cn2nc1C	Sm TGR block inconclusive, Cycloheximide cs 30.9
NC(=O)C1CCN(C(c2ccccc2)c2nnnn2C2CCCC2)CC1 (stereo not drawn)	none
O=c1cc(-c2ccccc2)c2cc(Cl)ccc2[nH]1	none
Cc1ccc(-c2nnc(Nc3ccc(C(=O)N(C)C)cc3)c3ccccc23)cc1S(=O)(=O)NC(C)(C)CO	Pf growth 96h inconclusive, Pf growth 48h 2.3µM
O=C(NCCc1c[nH]c2ccccc12)c1cnc2sccn2c1=O	Shiga inhibitor 83.8, Cycloheximide cs 34.2 (no result: Pf growth 48h)
C/C(=N\NC(=O)c1c(C)nc2ccccn12)c1ccc(C(C)(C)C)cc1	none
O=C(N/N=C/c1cccnc1)c1cc2c(ccc3ccccc32)o1	Pf growth 96h inconclusive
COC(=O)c1sccc1NC(=O)Cc1ccc(OC)c(OC)c1	Pf growth 96h inconclusive
CC(Sc1n[nH]c(-c2cccs2)n1)C(=O)Nc1ccc(C(N)=O)cc1 (stereo not drawn)	none (no result: Shiga inhibitor, NS1 function inh, Cycloheximide cs)
COc1ccc(NC(=O)NC2CCCc3ccccc32)cc1 (stereo not drawn)	Cycloheximide cs 15.8
COc1cccc(N2CC(C(=O)NC3CCCCC3)CC2=O)c1 (stereo not drawn)	none (no result: Pf growth 96h)
CCc1ccccc1N1CC23C=CC(O2)C(C(=O)OCC(C)C)C3C1=O (stereo not drawn)	Pf growth 96h 3.7µM (no result: Pf growth 48h)
CNC1(C)C2CCC(C2)C1(C)C (stereo not drawn)	Pf growth 96h 6µM (no result: Sm TGR block, Shiga inhibitor, Cycloheximide cs)
CSc1ccc(/C=N/n2c(C)nnc2C)cc1	none (no result: NS1 function inh)
COc1ccc2c(c1)[nH]c1c(=O)n(CC3CCCO3)cnc12 (stereo not drawn)	Cycloheximide cs 28 (no result: Pf growth 48h)
NC(=O)C1=C[C@@H](c2csc3ccccc23)C[C@@H](OCCCCO)O1	none
O=C(NCc1ccco1)c1ccc2c(c1)CCO2	Sm TGR block inconclusive, Pf growth 48h inconclusive
COc1ccccc1C(=O)NCCc1nc2ccccc2n1C	Pf growth 96h inconclusive
O=C(Cn1nnc(-c2ccc(F)cc2)n1)Nc1cccc(S(=O)(=O)N2CCCC2)c1	Pf growth 96h 13.1µM, Pf growth 48h inconclusive (no result: Shiga inhibitor, NS1 function inh, Cycloheximide cs)
NCCNCCN	Shiga inhibitor 91, Cycloheximide cs 43 (no result: Pf growth 96h, Sm TGR block, Pf growth 48h, NS1 function inh)
CCCOc1ccc(CC2C(=O)Nc3ccc(Br)cc32)cc1 (stereo not drawn)	none (no result: Pf growth 96h, Pf growth 48h, Shiga inhibitor, NS1 function inh, Cycloheximide cs)
O=S(=O)(NCC(O)c1ccccc1)c1cc(Cl)sc1Cl (stereo not drawn)	Pf growth 48h inconclusive, Shiga inhibitor 25
COC(=O)C1=C(Nc2ccccc2NC(=O)c2ccccc2C(=O)O)CSC1	Sm TGR block inconclusive, Shiga inhibitor 103, Cycloheximide cs 56
NC(=O)c1ccc2nc(NC(=O)c3ccc(N)cc3)sc2c1	Pf growth 96h 12µM, Shiga inhibitor 33, Cycloheximide cs 20 (no result: NS1 function inh)
COc1cc(NC(=O)C/C(C)=N/NC(=O)c2ccccn2)c(OC)cc1Cl	Shiga inhibitor 72, Cycloheximide cs 44
O=c1[nH]n(-c2ccc(F)cc2)c2ncccc12	Pf growth 48h inconclusive
N#Cc1c(NC(=O)c2cnn3cccnc23)sc2c1CCCC2	none (no result: Sm TGR block)
O=c1cc(-c2ccccc2)[nH]c2cc(Cl)ccc12	Pf growth 96h 8.28µM, Pf growth 48h 4.65µM
